Test results published in PubChem BioAssay AID624125 (The Scripps Research Institute Molecular Screening Center, 2012).
“And” between values parts separate entries of the source, which are not always exact repeats. Equal entries are not always repeated. Hit rate of the full screen: of about 360,000 compounds, about 2,600 (0.72%) were called active.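 How the source made its calls: active means inhibition above its plate's cutoff, the mean inhibition of sample wells plus 3 SD (cut at about 27% in these data); inactive means the rest.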 The list comes from a sample in which actives are over-represented; it also holds similar structures and randomly drawn compounds. More than one record can exist for a structure, and the calls need not agree.

Target: Muscarinic acetylcholine receptor M4 (Homo sapiens) (UniProt P08173)
Experiment: human M4 muscarinic receptor antagonists, primary screen, CHO cells, Fluo-8 calcium fluorescence (AID 624125);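 further: 0% = acetylcholine EC80 with DMSO and 100% = DMSO without agonist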
Conditions: CHO-hM4 cells, ACh EC80, Fluo-8 calcium fluorescence; at 3 µM; stronger effect = higher value

Muscarinic acetylcholine receptor M4 (Homo sapiens), sequence (P08173 whole entry, looked up): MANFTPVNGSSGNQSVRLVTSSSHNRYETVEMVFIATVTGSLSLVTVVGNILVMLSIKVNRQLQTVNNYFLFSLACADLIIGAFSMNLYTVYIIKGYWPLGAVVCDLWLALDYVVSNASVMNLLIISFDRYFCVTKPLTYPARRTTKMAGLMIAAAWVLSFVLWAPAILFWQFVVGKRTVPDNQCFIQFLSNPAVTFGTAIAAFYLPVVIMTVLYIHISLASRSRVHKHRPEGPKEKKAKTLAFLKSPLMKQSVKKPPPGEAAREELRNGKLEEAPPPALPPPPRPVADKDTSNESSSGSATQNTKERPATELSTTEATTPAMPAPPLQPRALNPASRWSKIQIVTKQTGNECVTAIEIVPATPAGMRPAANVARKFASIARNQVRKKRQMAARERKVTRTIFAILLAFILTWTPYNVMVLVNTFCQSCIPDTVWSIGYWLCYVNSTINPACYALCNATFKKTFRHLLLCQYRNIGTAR

Row | Compound | inhibition
1 | CN(C)c1ccc(N/C=C/C(=O)C(F)(F)F)cc1 | -4.11% (inactive)
2 | COC(CNC(=O)c1ccc2c(c1)ncn2-c1cc(C)cc(C)c1)OC | -0.94% (inactive)
3 | O=C(COC(=O)c1ccc(S(=O)(=O)Nc2ccccc2)cc1)NCC1CCCO1 (centres undefined) | 0.71% (inactive)
4 | COc1ccc(OCCCCN2CCC(C)CC2)cc1 | 9.1% (inactive)
5 | CS(=O)(=O)N(Cc1ccc(Cl)cc1)c1ccc(C(=O)NCCSCc2ccco2)cc1 | 13.9% (inactive)
6 | COc1ccc(NC(=O)N(C)C[C@H]2Oc3ccc(NC(=O)C4CC4)cc3C(=O)N([C@H](C)CO)C[C@@H]2C)cc1 | -10% (inactive)
7 | CC(O)C(NS(=O)(=O)c1ccc(Cl)cc1)C(=O)OCc1cc([N+](=O)[O-])cc2c1OCOC2 (centres undefined) | 5.24% (inactive)
8 | O=C(CSc1ccc(-c2ccccn2)nn1)Nc1ccccc1 | 5.15% (inactive)
9 | CCC(C)[C@H](NC(=O)N1CCn2c1nc1ccccc12)C(=O)NCc1ccc(OC)cc1 (some centres undefined) | -15.9% (inactive)
10 | COc1cc(CN2CCCC(C(=O)c3ccc(SC)cc3)C2)cc(Cl)c1O (centres undefined) | -23.2% (inactive)
11 | CCOc1cc(CNCc2ccccn2)ccc1OCC(=O)NC(C)(C)C | 1% (inactive)
12 | CC1(C)Cc2c(sc3nc4n(c(=N)c23)CCCCC4)CO1 | 3.83% (inactive)
13 | CCC1CCC/C1=N\NC(=O)c1ccc(Cl)cc1 (centres undefined) | 6.05% (inactive)
14 | CC(=O)N(CC1CCCO1)C1(C(=O)NC2CCCC2)CCCCC1 (centres undefined) | -5.29% (inactive)
15 | CCOC(=O)C1(Cc2ccccc2C)CCCN(C(=O)CN2C(=O)CSC2=O)C1 (centres undefined) | 4.46% (inactive)
16 | COc1cccc(/C=C/C(=O)OCC(=O)N2CCCc3ccccc32)c1 | -7.08% (inactive)
17 | C=C(C)c1cccc(C(C)(C)NC(=O)NCCN(CC)CC)c1 | 61.6% (active)
18 | CCc1nc2c(OCc3ccccc3)cccn2c1N(C)C(=O)c1ccco1 | 8.33% (inactive)
19 | OCCC1CN(Cc2cccc(O)c2)CCN1CCc1ccccc1 (centres undefined) | -6.17% (inactive)
20 | CCN1CCN(c2cc3nc(C)n(Cc4ccccc4)c(=O)c3cc2NC(=O)c2ccccc2F)CC1 | 84.6% (active)
21 | CCn1ccnc1CN(C)Cc1nc(-c2ccc3c(c2)OCO3)no1 | 1.6% (inactive)
22 | N=c1c2c3c(sc2nc2n1CCCCC2)CCCC3 | 46.3% (active)
23 | CCNC(=O)C1(C)CCN(Cc2ccc(C(=O)OCC)o2)C1 (centres undefined) | 3.23% (inactive)

Row | Compound | inhibition
24 | NS(=O)(=O)c1ccc(NC(=O)COC(=O)C2(c3ccc(F)cc3)CCCC2)cc1 | 1.71% (inactive)
25 | CSc1ccccc1NC(=O)c1ccc2c(c1)CCN2S(C)(=O)=O | -5.17% (inactive)
26 | c1ccc2c(c1)CSc1sccc1C2=C1CCNCC1 | 97.6% (active)
27 | CN1CCN(C2Cc3ccc(Cl)cc3Sc3ccc(F)cc32)CC1 (centres undefined) | 38.1% (active)
28 | Cn1c2c(c(=O)n(C)c1=O)C1c3ccccc3OCC1C(C)(C)O2 (centres undefined) | -10.5% (inactive)
29 | CCc1cc(C(=O)OC)c(NC(=O)CC2Sc3ccc(C(F)(F)F)cc3NC2=O)s1 (centres undefined) | 0.19% (inactive)
30 | CCOc1ccc(NC(=O)C2CC(=O)N=C(N)S2)cc1 (centres undefined) | -0.59% (inactive)
31 | O=C(CS(=O)(=O)Cc1ccccc1)Nc1cccnc1 | -2.16% (inactive)
32 | Cc1ccc(C)c(N2CCN(C(=O)CCCCCn3c(=S)[nH]c4ccc(N5CCOCC5)cc4c3=O)CC2)c1 | 33.6% (active)
33 | CCCC(=O)Nc1ncnc2c1ncn2[C@@H]1O[C@@H]2OP(=O)(O)OC[C@H]2[C@H]1OC(=O)CCC | -12.4% (inactive)
34 | CCCCN1C(N)=NC[C@@H]1CC1CCCCC1 | -1.98% (inactive)
35 | O=[N+]([O-])c1cc(S(=O)(=O)CCCN2CCOCC2)ccc1F | -17.3% (inactive)
36 | Clc1cc(NC2CCCCC2)ncn1 | 98.6% (active)
37 | O=C(N/N=C/c1sc(N2CCCCC2)nc1-c1cccs1)c1cccnc1 | -11.5% (inactive)
38 | COc1cccc(CC2(CO)CCN(Cc3cnc(-c4cccc(C)c4)nc3)CC2)c1 | 0.77% (inactive)
39 | CN(Cc1cc2cc(F)ccc2[nH]1)Cc1nc(-c2cnccn2)no1 | -8.36% (inactive)
40 | CCCOc1ccc(F)cc1-c1cc(C(=O)Nc2ccc(F)c(Cl)c2)[nH]n1 | 28% (active)
41 | O=C(/C=C/c1ccc(Cl)cc1)Nc1ccc(S(=O)(=O)Nc2ncccn2)cc1 | 0.88% (inactive)
42 | COc1ccc(CN2CCN(Cc3cn(C)nc3-c3ccccc3)CC2CCO)c(C)c1C (centres undefined) | -2.82% (inactive)
43 | Cc1ccc(CN2CCN(Cc3ccc4ncccc4c3)CC2CCO)cc1 (centres undefined) | -9.31% (inactive)
44 | Cc1ccc(S(=O)(=O)N2CCC(C(=O)N[C@@H](C)C(=O)NCc3ccccc3)CC2)cc1 | -7.25% (inactive)
45 | Cc1sc2ncnc(N3CCC(C(=O)Nc4ccc(F)cc4Cl)CC3)c2c1C | 46.6% (active)
46 | Cc1cccc2cc3c(N)c(C(=O)N4CCCc5ccccc54)sc3nc12 | 26.9% (active)

Row | Compound | inhibition
47 | OCCC1CN(Cc2ccc3nsnc3c2)CCN1C1CCCC1 (centres undefined) | 47.5% (active)
48 | CC1CCCCC1NC(=O)CN1CCC(O)(c2ccc3c(c2)OCO3)CC1 (centres undefined) | -5.57% (inactive)
49 | COc1ccc(NC(=O)CCn2ccnc2)c(OC)c1 | 4.14% (inactive)
50 | O=C(CSCc1ccc([N+](=O)[O-])cc1)Nc1cccc(C(=O)Nc2ccccc2C(=O)O)c1 | 7.83% (inactive)
51 | CCN(CC)CCOC(=O)c1ccc(NC(=O)CNC(=O)c2ccccc2)cc1 | -1.05% (inactive)
52 | Cc1cc(=O)oc2c3c(cc(OCC(=O)N[C@H](C(=O)O)c4ccccc4)c12)OC(C)(C)CC3 | -5.66% (inactive)
53 | CCCCN1C(=O)/C(=C2/C=CC=CN2C)SC1=S | 28.7% (active)
54 | COc1cc(-c2noc(C3CCCN(S(=O)(=O)c4cccc(Cl)c4)C3)n2)cc(OC)c1OC (centres undefined) | 30.5% (active)
55 | COc1ccc(C(=O)NC2CC(C)(C)Cc3c2cnn3-c2ccccc2)c(OC)c1 (centres undefined) | -2.19% (inactive)
56 | CCOC(=O)N1CCN(C(=O)c2cn(C)c3ccc(S(=O)(=O)N(CC)CC)cc3c2=O)CC1 | -13.5% (inactive)
57 | O=C1Nc2c(Br)cc(Br)cc2C1(O)N1CCOCC1 (centres undefined) | -12% (inactive)
58 | CCN(CC)P(=O)(C(NC(=O)OC)C(F)(F)C(F)(F)C(F)(F)C(F)F)N(CC)CC (centres undefined) | 2.64% (inactive)
59 | Cc1n[nH]c(=O)n1-c1ccc(Oc2ccccc2)cc1 | -7.75% (inactive)
60 | CCC1OC(c2ccc([N+](=O)[O-])cc2)=Nc2ccccc21 (centres undefined) | 31.2% (active)
61 | COc1cc2c3c(c1)/C(=C1/SC(=S)NC1=O)C(=O)N3C(C)(C)C=C2C | 9.66% (inactive)
62 | COc1cc(OC)cc(-c2nnc(SCC(=O)Nc3ccc(C(=O)O)cc3)s2)c1 | 3.22% (inactive)
63 | CC(=O)c1c(C)[nH]c(C(=O)OCC(=O)Nc2c(C)cccc2C)c1C | 4.68% (inactive)
64 | Cc1cc(CN(C)C(=O)c2cc(COc3ccc(C)c(C)c3)on2)n[nH]1 | -2.16% (inactive)
65 | COc1ccccc1CSc1ncc(-c2ccc([N+](=O)[O-])cc2)[nH]1 | -1.68% (inactive)
66 | COC(=O)c1ccc2nc(-c3ccccc3)c(Cc3ccc(OC)cc3C)n2c1 | 11.4% (inactive)
67 | FC(F)(F)c1cccc(-c2cc3ccccc3nc2N2CCCC2)c1 | 2.79% (inactive)
68 | O=C(Nc1ccccc1)c1nnsc1S(=O)(=O)c1ccc(Cl)cc1 | 70.3% (active)
69 | O=C1C2(c3ccccc3)CN(CCCO)CC1(c1ccccc1)CN(CCCO)C2 | 4.09% (inactive)

Row | Compound | inhibition
70 | COc1ccc(OCC(=O)Nc2cc(C)c(Cl)cc2OC)c([N+](=O)[O-])c1 | -4.9% (inactive)
71 | CCN(Cc1ccccc1)C(=O)CSc1nc(C)cc2c1C(=O)OC2 | 8.21% (inactive)
72 | O=S(=O)(c1cccc(-c2cn3ccccc3n2)c1)N1CCCC1 | -2.49% (inactive)
73 | O=C(Cc1csc(Nc2nc(=S)[nH]c3ccccc23)n1)NCCCN1CCN(c2cccc(Cl)c2)CC1 | 32.6% (active)
74 | CO/N=C(\C(=O)N[C@@H]1C(=O)N2C(C(=O)O)=C(COC(C)=O)CS[C@H]12)c1csc(N)n1 (stereo in doubt) | -6.4% (inactive) and 79.2% (active) and 82.7% (active)
75 | COc1cccc2sc3cc(NCC[C@@H]4CCCN4C)ccc3c(=O)c12 | -7.94% (inactive)
76 | CCC1SC(CC)C(=O)N(CC(=O)NC2CCCCC2)C1=O (centres undefined) | 4.12% (inactive)
77 | CCN(CCCCOC(=O)c1ccc(OC)c(OC)c1)C(C)Cc1ccc(OC)cc1 (centres undefined) | 61.6% (active)
78 | CC1CCCN(c2ccc(C(=O)NCCc3ccccc3)cn2)C1 (centres undefined) | -4.49% (inactive)
79 | COc1ccccc1NC(=O)COC(=O)Cc1ccc(S(=O)(=O)N2CCCCC2)s1 | -3.41% (inactive)
80 | CC1Cc2[nH][nH]c(=O)c2C(C2CCCC2)O1 (centres undefined) | 3.85% (inactive)
81 | Cc1cc(OCCN2CCCC2)cc(C(C)C)c1 | 33% (active)
82 | COc1cccc(CC(=O)N2CCCC(CCC(=O)N3CCN(c4ccccn4)CC3)C2)c1 (centres undefined) | -6.8% (inactive)
83 | O=C(c1ccccn1)c1ncc(C(F)(F)F)cc1Cl | 9.21% (inactive)
84 | COCCn1c(SCC(=O)Nc2ccc(F)cc2F)nc2c(c1=O)SCC2 | -3.44% (inactive)
85 | O=C(OC1CC2CC1[C@H]1CCCCN1C2=O)N1CCOCC1 (some centres undefined) | -3.15% (inactive)
86 | Cc1sc2ncnc(N3CCC(C(=O)Nc4nc5ccc(Cl)cc5s4)CC3)c2c1C | -9.33% (inactive)
87 | OCCC1CN(Cc2cccc(OC3CCCC3)c2)CCN1Cc1ccsc1 (centres undefined) | 2.69% (inactive)
88 | CCOCCCNC(=O)C(NC(=O)c1ccc(=O)[nH]c1)c1ccc(C)cc1 (centres undefined) | -5.59% (inactive)
89 | CCC(C(=O)OCCN(CC)CC)c1ccccc1 (centres undefined) | 54.1% (active)
